Measurements from ChEMBL document CHEMBL4888484, “Replenishing the malaria drug discovery pipeline: Screening and hit evaluation of the MMV Hit Generation Library 1 (HGL1) against asexual blood stage Plasmodium falciparum ,using a nano luciferase reporter read-out” (2022).
The whole screen tested about 4,800 compounds, of which about 420 (8.8%) showed an effect of 50% or more. For the sample, strong results were picked, then their nearest neighbours and some compounds at random.

system: Plasmodium falciparum; experiment: Confirmatory screen in NF54 nanoGlo assay, in single point, at 2uM, 72h; format: functional, Erythrocyte; conditions: timepoint 72 hour

| SMILES | % Inhibition [%] |
| --- | --- |
| Cc1cccc2c(-c3cc(N)nc(N)n3)c[nH]c12 | 85 |
| COc1ccccc1CNC(=O)c1cnn2c(-c3ccc(Cl)cc3)ccnc12 | -4 |
| O=C(Nc1cc(NC(=O)c2ccc(F)cc2)cc(Oc2cccnc2)c1)c1ccc(F)cc1 | -1 |
| Cc1nc2ccccc2n1CCC(=O)N1CCN(Cc2ccc3c(c2)OCO3)CC1 | 2 |
| O=S(=O)(Nc1cccc(-c2nnc3n2CCC3)c1)c1ccc2c(c1)OCCCO2 | -12 |
| COc1cc(C(=O)Nc2scnc2C)cc(OC)c1OC | -1 |
| CC1(C)CCC(Nc2ccc(C(N)=O)nn2)CC1 | 70 |
| COc1cc(NC(=O)c2cc(-c3cccc4ccccc34)[nH]n2)cc(OC)c1OC | 10 |
| Cc1ccc(OCCCOc2ccc(CO)nc2)cc1C | 3 |
| CC(C)c1cccc(CN2C(=O)N[C@]3(CC(C)(C)OC3(C)C)C2=O)n1 | -6 |
| CCn1cc(CN2C(=O)C3CCCCC3C2=O)c(C)n1 (stereo not given) | -3 |
| CC(C)c1cnc(NCCCC[C@H]2CCCO2)nc1 | -2 |
| Cc1cnc(-n2cnnc2)c(-c2ccc(S(C)(=O)=O)cc2)c1 | -3 |
| Cn1ccnc1[C@@H]1CCCN1S(=O)(=O)c1c2c(nn1C)CCCC2 | 4 |
| Cc1noc(C)c1CC(=O)Nc1cccc(-c2nnco2)c1 | 3 |
| COc1c[nH]c(C(=O)NC2CCN(Cc3ccccc3)CC2)cc1=O | 5 |
| CCn1ccc([C@H](C)NC(=O)c2cc(C)c(C)s2)n1 | -6 |
| Cc1ccccc1-c1nc2cc(NS(=O)(=O)c3ccccc3)ccc2o1 | 2 |
| Cc1nn(C)cc1NC(=O)N[C@H]1CCCC[C@@H]1O | -9 |
| Cc1ccc(-c2nn[nH]n2)cc1-n1cccn1 | -2 |
| CC(C)[C@@H]1CCc2ccccc2N1Cc1nc(N)nc(N(C)C)n1 | -4 |
| N[C@H]1C[C@H](c2cc(NCCCc3cccnc3)nc(C3CC3)n2)C1 | 75 |
| O=C(CCc1nc(CN2CCN(S(=O)(=O)c3ccc(F)cc3)CC2)no1)N1CCCC1 | -4 |
| CC1CCN(c2nccnc2Oc2ccc(C(=O)NCc3ccccc3Cl)cc2)CC1 | 59 |
| OC(CNC1CCCNc2ccccc21)c1ccc(Cl)s1 (stereo not given) | 58 |
| c1ccc(C[C@]2(c3ccccc3)CCNC2)cc1 | 1 |
| Cc1ccc(Cl)c(OCn2ccc(C(=O)Nc3ccc(Br)cn3)n2)c1 | -16 |
| O=C(O)Cc1sc(-c2ccccc2)nc1O | 1 |
| CCOc1ncccc1CNC(=O)CNC(C)=O | 3 |
| CCOc1c(CNC(C)(C)C)cccc1OC | -9 |
